Assay results published in PubChem BioAssay (NCATS).
Results filed as inconclusive are left out. Active and inactive are the calls of the source. The call rests on the fitted dose curve; in most records, active means well fitted inhibition curve with a large enough effect; inconclusive means small, poorly fitted or top-dose-only effect; inactive means flat fitted curve, though single readings scatter.

Columns and labels:
[1] = qHTS profiling for inhibitors of Plasmodium falciparum proliferation (AID 504749); further: nearly all actives have a fitted effect of over 60% in size;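 on activity, negative = inhibition: 0% = DMSO vehicle and full inhibition = artemisinin control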; details: P. falciparum in erythrocytes, SYBR Green DNA, 72 h
Outline: (§1)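 Infected RBCs, 0.3% parasitemia/2.5% Hct final; cpd 72 h, 37 C, 5% CO2; lysis buffer with saponin/triton/SYBR Green I, o/n RT dark; FI 485/535; norm. to artemisinin (0.29 uM) and DMSO.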

3D7 = test: as above; details: P. falciparum in erythrocytes, SYBR Green DNA, 72 h; series mostly up to 28.7 µM
Outline: as §1

AS120 = test: as above; details: P. falciparum in erythrocytes, SYBR Green DNA, 72 h; series mostly up to 28.7 µM
Outline: as §1

ATS189 = test: as above; details: P. falciparum in erythrocytes, SYBR Green DNA, 72 h; series mostly up to 28.7 µM
Outline: as §1

C2A = test: as above; details: P. falciparum in erythrocytes, SYBR Green DNA, 72 h; series mostly up to 28.7 µM
Outline: as §1

CP185 = test: as above; details: P. falciparum in erythrocytes, SYBR Green DNA, 72 h; series mostly up to 28.7 µM
Outline: as §1

CP191 = test: as above; details: P. falciparum in erythrocytes, SYBR Green DNA, 72 h; series mostly up to 28.7 µM
Outline: as §1

CP192 = test: as above; details: P. falciparum in erythrocytes, SYBR Green DNA, 72 h; series mostly up to 28.7 µM
Outline: as §1

CP201 = test: as above; details: P. falciparum in erythrocytes, SYBR Green DNA, 72 h; series mostly up to 28.7 µM
Outline: as §1

CP217 = test: as above; details: P. falciparum in erythrocytes, SYBR Green DNA, 72 h; series mostly up to 28.7 µM
Outline: as §1

CP237 = test: as above; details: P. falciparum in erythrocytes, SYBR Green DNA, 72 h; series mostly up to 28.7 µM
Outline: as §1

CP238 = test: as above; details: P. falciparum in erythrocytes, SYBR Green DNA, 72 h; series mostly up to 28.7 µM
Outline: as §1

CP247 = test: as above; details: P. falciparum in erythrocytes, SYBR Green DNA, 72 h; series mostly up to 28.7 µM
Outline: as §1

AA1029 = test: as above; details: P. falciparum in erythrocytes, SYBR Green DNA, 72 h; series mostly up to 28.7 µM
Outline: as §1

ATS95 = test: as above; details: P. falciparum in erythrocytes, SYBR Green DNA, 72 h; series mostly up to 28.7 µM
Outline: as §1

CP194 = test: as above; details: P. falciparum in erythrocytes, SYBR Green DNA, 72 h; series mostly up to 28.7 µM
Outline: as §1

CP203 = test: as above; details: P. falciparum in erythrocytes, SYBR Green DNA, 72 h; series mostly up to 28.7 µM
Outline: as §1

CP211 = test: as above; details: P. falciparum in erythrocytes, SYBR Green DNA, 72 h; series mostly up to 28.7 µM
Outline: as §1

CP215 = test: as above; details: P. falciparum in erythrocytes, SYBR Green DNA, 72 h; series mostly up to 28.7 µM
Outline: as §1

7G8 = test: as above; details: P. falciparum in erythrocytes, SYBR Green DNA, 72 h; series mostly up to 28.7 µM
Outline: as §1

[2] = at 12.8 µM (top of the series), parasite line A
[3] = at 12.8 µM (top of the series), parasite line B
[4] = at 28.7 µM (top of the series), parasite line A
[5] = at 28.7 µM (top of the series), parasite line B
Potency means the concentration at half of the fitted maximal effect.

CN1CCc2c(c3ccccc3n2Cc2ccccc2)C1
inactive: activity, negative = inhibition [1, 2] -0.349% | activity, negative = inhibition [1, 3] -7.12% | Potency (3D7) | Potency (AS120) | Potency (ATS189) | Potency (C2A) | Potency (CP185) | Potency (CP191) | Potency (CP192) | Potency (CP201) | Potency (CP217) | Potency (CP238) | Potency (CP247)
active: Potency (CP237) 5.01 µM

O=C(O)CCC/C=C\C[C@@H]1[C@@H](/C=C/[C@@H](O)COc2cccc(C(F)(F)F)c2)[C@H](O)C[C@@H]1O
inactive: activity, negative = inhibition [1, 4] -5.12% | activity, negative = inhibition [1, 5] -7.34% | Potency (3D7) | Potency (AA1029) | Potency (AS120) | Potency (ATS189) | Potency (ATS95) | Potency (C2A) | Potency (CP185) | Potency (CP191) | Potency (CP194) | Potency (CP201) | Potency (CP203) | Potency (CP211) | Potency (CP215) | Potency (CP217) | Potency (CP237) | Potency (CP238) | Potency (CP247)

CC/C=C\C/C=C\C/C=C\CCCCCCCC(=O)O
inactive: activity, negative = inhibition [1, 4] -1.47% | activity, negative = inhibition [1, 5] -1.74% | Potency (3D7) | Potency (AA1029) | Potency (AS120) | Potency (ATS189) | Potency (C2A) | Potency (CP185) | Potency (CP192) | Potency (CP194) | Potency (CP201) | Potency (CP203) | Potency (CP211) | Potency (CP215) | Potency (CP217) | Potency (CP237) | Potency (CP238) | Potency (CP247)

CO/N=C(/C(=O)N[C@@H]1C(=O)N2C(C(=O)O)=C(COC(N)=O)CS[C@H]12)c1ccco1
inactive: activity, negative = inhibition [1, 4] 6.01% | activity, negative = inhibition [1, 5] 2.26% | Potency (3D7) | Potency (AA1029) | Potency (AS120) | Potency (ATS189) | Potency (ATS95) | Potency (C2A) | Potency (CP185) | Potency (CP191) | Potency (CP192) | Potency (CP194) | Potency (CP201) | Potency (CP203) | Potency (CP211) | Potency (CP215) | Potency (CP217) | Potency (CP237) | Potency (CP238) | Potency (CP247)

C[C@@](Cc1ccc(O)c(O)c1)(NN)C(=O)O
inactive: activity, negative = inhibition [1, 4] -19.2% | activity, negative = inhibition [1, 5] -6.85% | Potency (3D7) | Potency (ATS189) | Potency (ATS95) | Potency (C2A) | Potency (CP185) | Potency (CP191) | Potency (CP192) | Potency (CP194) | Potency (CP201) | Potency (CP211) | Potency (CP215) | Potency (CP217) | Potency (CP238) | Potency (CP247)

Oc1cccc(O)c1O
inactive: activity, negative = inhibition [1, 4] -26.1% | activity, negative = inhibition [1, 5] -8.69% | Potency (AA1029) | Potency (ATS95) | Potency (C2A) | Potency (CP185) | Potency (CP217) | Potency (CP238)

CC(=O)[C@H]1CC[C@H]2[C@@H]3C=CC4=CC(=O)CC[C@@]4(C)[C@H]3CC[C@]12C
inactive: activity, negative = inhibition [1, 2] 0.59% | activity, negative = inhibition [1, 3] -8.1% | Potency (7G8) | Potency (AA1029) | Potency (AS120) | Potency (ATS189) | Potency (ATS95) | Potency (C2A) | Potency (CP185) | Potency (CP191) | Potency (CP192) | Potency (CP194) | Potency (CP201) | Potency (CP203) | Potency (CP211) | Potency (CP215) | Potency (CP217) | Potency (CP237) | Potency (CP238) | Potency (CP247)

COC(=O)[C@@H](N)CS
inactive: activity, negative = inhibition [1, 4] -8.41% | activity, negative = inhibition [1, 5] 10.4% | Potency (7G8) | Potency (AA1029) | Potency (AS120) | Potency (ATS189) | Potency (C2A) | Potency (CP185) | Potency (CP191) | Potency (CP192) | Potency (CP194) | Potency (CP201) | Potency (CP203) | Potency (CP211) | Potency (CP217) | Potency (CP237) | Potency (CP238) | Potency (CP247)

CN1C(C(=O)Nc2ccccn2)C(=O)c2sc(Cl)cc2S1(=O)=O (configuration not stated)
inactive: activity, negative = inhibition [1, 4] 8.71% | activity, negative = inhibition [1, 5] -14.1% | Potency (3D7) | Potency (AA1029) | Potency (AS120) | Potency (ATS189) | Potency (ATS95) | Potency (C2A) | Potency (CP185) | Potency (CP191) | Potency (CP192) | Potency (CP194) | Potency (CP201) | Potency (CP203) | Potency (CP211) | Potency (CP215) | Potency (CP217) | Potency (CP238) | Potency (CP247)
